Measured values from PubChem BioAssay AID1430 (University of Pittsburgh Molecular Library Screening Center, 2008).
The campaign covered roughly 220,000 compounds. About 240 (0.11%) were called active.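 The calls were made as follows: active = inhibition of 50% or more in the single-dose primary screen; inactive = inhibition below 50%.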 Many of the other results were omitted from the sample, so actives are more common in it than they were.

System: hexokinase 1 [Trypanosoma brucei]
Assay: TbHK1 enzyme activity blockers – biochemical, G6PDH-coupled NADH absorbance, MLSCN library, primary screen (AID 1430)
Conditions: recombinant TbHK1, G6PDH-coupled NADH A340; at 10 µM; hits give high values

| SMILES | inhibition |
| --- | --- |
| O=[N+]([O-])c1cc(S(=O)(=O)N2CCCC2)ccc1NN=C1CCCC1 | 36.1% (inactive) |
| CCN(CC(=O)Nc1ccc(Cl)c(S(=O)(=O)N(C)C)c1)Cc1nc2ccccc2c(=O)[nH]1 | -2.75% (inactive) |
| O=S(=O)(Nc1ccc2cn[nH]c2c1)c1ccccc1 | -2.67% (inactive) |
| CCOC(=O)CSC1=N/C(=C/c2ccc(-n3cncn3)cc2)C(=O)N1C(C)=O | -7.02% (inactive) |
| CCC(C)Cn1c(O)cc2nn(-c3nc4ccccc4s3)c(=O)c-2c1C (stereo not given) | -9.68% (inactive) |
| O=C(O)c1ccc(N=NN2CCOCC2)cc1 | 11.7% (inactive) |
| O=C(Nc1cccc2c1N(C(=O)c1ccco1)CCC2)c1ccco1 | -6.72% (inactive) |
| Cc1ccc2[nH]c(C)c(CCNC(=O)NC3CCCCC3)c2c1 | -1.75% (inactive) |
| CCOC(=O)C1(c2ccccc2)NC(c2ccc(N(C)C)cc2)C2C(=O)N(C)C(=O)C21 (stereo not given) | -3.65% (inactive) |
| CCc1ccc(NC2Nc3cc(C)nn3S2)cc1 (stereo not given) | -2.97% (inactive) |
| Cc1cccc(OC(=O)c2sc3ncn(C)c(=O)c3c2C)c1 | 2% (inactive) |
| Cc1[nH]n(C)c(=O)c1N=Nc1ccc(S(C)(=O)=O)cc1 | -42.5% (inactive) |
| O=C(O)C(c1ccccc1)C1(O)CCCCC1 (stereo not given) | -7.32% (inactive) |
| O=C1C(=O)N(c2ccccc2)c2ccccc21 | -11.4% (inactive) |
| CC(C)(C)NC(=O)NCc1ccco1 | 3.59% (inactive) |
| O=C(/C=C/c1ccccc1)Oc1coc(CSc2ncccn2)cc1=O | -1.22% (inactive) |
| OCCCNC(c1ccccc1)c1ccc(O)cc1 (stereo not given) | 0.734% (inactive) |
| Cc1ccc(-n2c(C)cc(C(=O)CSc3nnc4ccccn34)c2C)cc1 | -7.8% (inactive) |
| CCN(/N=C/c1ccc(N(C)C)cc1)c1nc2ccccc2[nH]1 | -4.95% (inactive) |
| CCOC(=O)C1CCN(CCC(=O)Nc2cccc(C)c2)CC1 | -3.14% (inactive) |
| COc1ccc(CN(C)Cc2nc3cc(OC)c(OC)cc3c(=O)[nH]2)c(OC)c1 | 1.93% (inactive) |
| COCCNc1cc(NCCOC)c([N+](=O)[O-])cc1[N+](=O)[O-] | -26.9% (inactive) |
| O=C1NC(c2cccc(Cl)c2)Nc2ccccc21 (stereo not given) | -2.98% (inactive) |

| SMILES | inhibition |
| --- | --- |
| C/C(CC1CC(C)(C)OC1=O)=N/Nc1nc(-c2ccccc2)cs1 (stereo not given) | -4.91% (inactive) |
| Cc1c(C(N)=O)sc2ncn(CCOc3ccccc3)c(=O)c12 | -3.42% (inactive) |
| S=C(NCc1ccc2c(c1)OCO2)NCc1ccco1 | -4.45% (inactive) |
| COc1ccc(OCC(O)CNC(=O)Nc2ccc(Cl)cc2)cc1 (stereo not given) | 2.73% (inactive) |
| CCNC(=O)CC1C(=O)N(c2ccc(F)cc2)C(=O)N1Cc1cccs1 (stereo not given) | -6.58% (inactive) |
| Brc1ccc(-c2noc(-c3ccccc3)n2)o1 | -6.63% (inactive) |
| CCOC(=O)/C(=N\Nc1ccccc1Cl)N(C)C1CCS(=O)(=O)C1 (stereo not given) | -29.3% (inactive) |
| CC(=O)Nc1ccc(NC(=O)C(C)OC(=O)c2ccccc2C(=O)c2ccc(Cl)c([N+](=O)[O-])c2)cc1 (stereo not given) | -6.27% (inactive) |
| O=c1c(-c2ccccc2)cnc2n1CCS2 | -3.12% (inactive) |
| CC(O)c1nc2c(c(=O)n(C)c(=O)n2C)n1C (stereo not given) | -12.1% (inactive) |
| CC(=O)O[C@]1(C(C)=O)CC[C@H]2[C@@H]3C=C(C)C4=CC(=O)CC[C@]4(C)[C@H]3CC[C@@]21C | -3.98% (inactive) |
| O=C(CN1C(=O)C2C3C=CC(C3)C2C1=O)NCCc1ccccc1Cl (stereo not given) | 57.8% (active) |
| CSc1ccccc1NC(=O)Cc1ccc(Br)cc1 | 32.7% (inactive) |
| O=C(O)COc1ccc(/C=N/O)cc1Br | 6.57% (inactive) |
| N#Cc1c(N)nc2c(c1N)CC(C(F)(F)F)O2 (stereo not given) | 4.59% (inactive) |
| CCOc1cnc(-c2c(-c3ccccc3Cl)noc2C)o1 | -3.33% (inactive) |
| COc1ccc(CC(=O)NCc2nnc(SCC(=O)Nc3nccs3)n2C)cc1 | -2.5% (inactive) |
| C/C(=N/NC(=O)c1cc(Cl)ccc1O)C12CC3CC(CC(C3)C1)C2 | -5.54% (inactive) |
| Cc1nc(-c2ccc(Cl)cc2)sc1C(=O)NN | -13% (inactive) |
| O=C(Cn1cnc([N+](=O)[O-])n1)NCCc1ccccc1 | -4.47% (inactive) |
| Cc1csc(=Nc2ccccc2)n1CCO | -4.03% (inactive) |
| CC(=O)NC(Cc1ccc(F)c(F)c1)C(=O)NC1CCN(c2nnnn2-c2ccccc2)CC1 (stereo not given) | -4.26% (inactive) |
| Cc1ccccc1NC(=S)N(CCCN1CCOCC1)Cc1cccs1 | 25.4% (inactive) |

| SMILES | inhibition |
| --- | --- |
| Cc1c(Cl)c([N+](=O)[O-])nn1Cc1ccc(C(=O)N/N=C\c2cc(Cl)ccc2O)o1 | 0.728% (inactive) |
| O=C1CC(c2cccc(Cl)c2)CC(O)=C1C=Nc1ccccc1 (stereo not given) | -3.36% (inactive) |
| COCCCNc1nc2c(-c3cccc(C(F)(F)F)c3)nnn2c2ccccc12 | -3.92% (inactive) |
| COc1ccc(NS(=O)(=O)c2cc(NC(=O)CC(=O)c3ccc([N+](=O)[O-])cc3)ccc2C)cc1 | -3.8% (inactive) |
| COc1ccc(/C=C/C(=O)Nc2c(C)nn(C)c2C)cc1COc1ccc(Br)cc1 | -11.6% (inactive) |
| COc1ccc(CCNC(=O)CN(c2ccccc2)S(C)(=O)=O)cc1 | 2.74% (inactive) |
| Cc1ccc(CNC(=O)COc2ccc(S(=O)(=O)NC(C)C)cc2)cc1 | -6.99% (inactive) |
| Fc1ccc(/C=N/Nc2nc(-c3cccnc3)nc3ccccc23)cc1 | -55.8% (inactive) |
| COC(=O)C1CCN(CC(N)=O)CC1 | 60.6% (active) |
| Cc1cc(C)n2nc(C(=O)N(C)C(c3ccccc3)c3ccccc3)nc2n1 | 1.27% (inactive) |
| CCc1cccc2c3c([nH]c12)C(CC)(CC(=O)O)OCC3 (stereo not given) | -3.41% (inactive) |
| COc1ccc(/C=N/NS(=O)(=O)c2ccc(NC(C)=O)cc2)cc1 | -17.4% (inactive) |
| C=CCn1c(COc2ccc(F)cc2)nnc1SCC(=O)Nc1cccc(S(N)(=O)=O)c1 | -3.84% (inactive) |
| CC1(C)CC(=O)C=C(NCCCN2CCCC2=O)C1 | 0.498% (inactive) |
| CN(C)c1ccc(C=C2C(=O)OC3(CCCC3)OC2=O)cc1 | -24.4% (inactive) |
| CCOC(=O)c1ccc(NNC(C)=O)c([N+](=O)[O-])c1 | -2.98% (inactive) |
| CC12C(=O)N(c3ccccc3)C(=O)C1C(c1ccccc1)N1CCCN12 (stereo not given) | -4.21% (inactive) |
| COC(=O)C(C(=O)Nc1cccc(C)n1)C1CCCCCC1 (stereo not given) | 5.11% (inactive) |
| O=C(Cn1c(N2CCN(C/C=C/c3ccccc3)CC2)nc2ccccc21)c1ccccc1 | -2.21% (inactive) |
| O=C(CCC1CCCN(C(=O)Cc2ccc(F)cc2)C1)N1CCN(c2ccccn2)CC1 (stereo not given) | -6.3% (inactive) |
| Cc1ccccc1C(=O)NNC(=O)CN1C(=O)c2ccccc2C1=O | 0.726% (inactive) |
| Cc1ccc(NC(=O)Nc2cc(-c3ccccc3)nn2C)cc1Cl | -21.8% (inactive) |
| OCCn1c(-c2ccccc2)csc1=Nc1ccccc1 | -11.3% (inactive) |

| SMILES | inhibition |
| --- | --- |
| Cc1cccc(NC(=S)N2CCC(O)CC2)c1C | 5.41% (inactive) |
| Cc1ccc(S(=O)(=O)NC(=O)Nc2nc(-c3ccc(F)c(F)c3)cs2)cc1 | -8.79% (inactive) |
| O=S(=O)(NCc1ccco1)c1cnc(Cl)c(Cl)c1 | 8.75% (inactive) |
| COc1cccc(CC2(CO)CCCN(Cc3nc(-c4cccs4)oc3C)C2)c1 (stereo not given) | 6.9% (inactive) |
| O=C(Nc1ccc(N2C(=O)c3cccc4cccc(c34)C2=O)cc1)c1ccc(N2CCCCC2)c([N+](=O)[O-])c1 | -9.23% (inactive) |
| CC(C)CNC(=O)COC(=O)/C=C/c1ccco1 | -4.39% (inactive) |
| O=C(NCCc1ccccc1)C1CCC(Cn2c(=O)c3ccccc3n(Cc3cccnc3)c2=O)CC1 (stereo not given) | -9.56% (inactive) |
| Cc1ccc(-c2nc(SCC(=O)Nc3ccccc3OC(F)F)c3c(C)c(C(=O)O)sc3n2)cc1 | -36.7% (inactive) |
| Nc1nnnn1/N=C/c1cc([N+](=O)[O-])ccc1O | -31.3% (inactive) |
| O=C1/C(=C\Nc2ccccc2)CCN1c1ncccn1 | -65.9% (inactive) |
| CC/C(=N\NC(=S)NC(C)C)c1ccc(OC(F)F)cc1 | 10.1% (inactive) |
| N#Cc1ccc(Oc2ccc(C(F)(F)F)cc2NC(=O)c2ccc(F)cc2)cc1 | -2.47% (inactive) |
| CC(C)[C@H](NC(=O)c1ccc(F)cc1)C(=O)OCC(=O)NC(=O)c1cccn1C | -0.221% (inactive) |
| COc1ccc(C(=O)NNc2cc(C)nc(NNC(=O)c3ccc(OC)cc3)n2)cc1 | -5.16% (inactive) |
| COC(=O)c1ccc(/C=N/OCC(=O)Nc2cc(F)ccc2F)cc1 | -4.64% (inactive) |
| Cc1ccc(C(=O)N/C(=C\c2ccco2)C(=O)N2CCSCC2)cc1C | -18.1% (inactive) |
| O=C(NN=C1CCC(=NNC(=O)c2cccnc2)CC1)c1cccnc1 | -1.3% (inactive) |
| Cc1cc(Cl)ccc1OCCCC(=O)NCc1ccncc1 | 3.38% (inactive) |
| CN(C)CCCO/N=C(\c1ccccc1)c1ccncc1 | -6.34% (inactive) |
| Cc1onc(C(=O)NCc2ccc(F)cc2)c1[N+](=O)[O-] | -2.07% (inactive) |
| COc1cc(CN(C)Cc2nc3cc(C(F)(F)F)ccc3c(=O)[nH]2)ccc1OC(F)F | 1.94% (inactive) |
